Data taken from PubChem BioAssay AID1159580 (chemical genetic matrix, 2015).
In all, about 5,500 compounds went through this assay and about 2,000 (36%) were called active. Another 18% or so got no clear call; they are omitted. No stated cut-off is given here; in the data, active means normalized growth mostly below about 0.91 (no sharp cut-off); inconclusive means no clear call, values can overlap the other calls; inactive means mostly above about 0.92. This is one part of the list.

Assay: chemical genetic growth profiling, strain panel (AID 1159580);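 further: tested at 20 µM; growth read once vehicle control cultures reached saturation at 30 °C; 1 = growth at the plate median or of vehicle wells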
Conditions: S. cerevisiae deletion strains, growth OD

Measured: normalized growth

CO[C@H]1/C=C/O[C@@]2(C)Oc3c(C)c(O)c4c(O)c(c5c(nc6cc(C)ccn65)c4c3C2=O)NC(=O)/C(C)=C\C=C\[C@H](C)[C@H](O)[C@@H](C)C(O)[C@@H](C)[C@H](OC(C)=O)[C@@H]1C (stereo not given in full)
inactive: locus YAL021C, strain ccr4, stronger effect = lower value 1.04 | locus YAL026C, strain drs2, stronger effect = lower value 1.04 | locus YAL030W, strain snc1, stronger effect = lower value 1.04 | locus YBL061C, strain skt5, stronger effect = lower value 1.04 | locus YBR009C, strain hhf1, stronger effect = lower value 1.01 | locus YBR023C, strain chs3, stronger effect = lower value 1.05 | locus YBR171W, strain sec66, stronger effect = lower value 1.06 | locus YBR231C, strain swc5, stronger effect = lower value 1.05 | locus YBR279W, strain paf1, stronger effect = lower value 1.03 | locus YCL011C, strain gbp2, stronger effect = lower value 1.05 | locus YCL016C, strain dcc1, stronger effect = lower value 1.03 | locus YCL061C, strain MRC1, stronger effect = lower value 1.04 | locus YCL069W, strain vba3, stronger effect = lower value 1.05 | locus YCR088W, strain abp1, stronger effect = lower value 1.04 | locus YDL005C, strain med2, stronger effect = lower value 1.06 | locus YDL040C, strain nat1, stronger effect = lower value 1.03 | locus YDR001C, strain nth1, stronger effect = lower value 1.04 | locus YDR069C, strain doa4, stronger effect = lower value 1.04 | locus YDR137W, strain rgp1, stronger effect = lower value 0.988 | locus YDR159W, strain sac3, stronger effect = lower value 1.05 | locus YDR195W, strain ref2 1.05 | locus YDR297W, strain sur2, stronger effect = lower value 1.04 | locus YDR334W, strain swr1, stronger effect = lower value 1.03 | locus YDR335W, strain msn5, stronger effect = lower value 1.04 | locus YDR392W, strain spt3, stronger effect = lower value 0.961 | locus YEL003W, strain gim4, stronger effect = lower value 1.04 | locus YEL037C, strain rad23, stronger effect = lower value 1.04 | locus YEL061C, strain CIN8 (second series), stronger effect = lower value 1.04 | locus YER015W, strain faa2, stronger effect = lower value 1.04 | locus YER016W, strain bim1, stronger effect = lower value 1.03 | locus YER111C, strain swi4, stronger effect = lower value 1.05 | locus YER155C, strain BEM2 (second series), stronger effect = lower value 1.02 | locus YFR010W, strain ubp6, stronger effect = lower value 1.04 | locus YGL167C, strain pmr1, stronger effect = lower value 1.04 | locus YGL173C, strain kem1, stronger effect = lower value 1.04 | locus YGL227W, strain vid30, stronger effect = lower value 1.05 | locus YGL240W, strain doc1, stronger effect = lower value 1.03 | locus YGL253W, strain hxk2, stronger effect = lower value 1.06 | locus YHR013C, strain ard1, stronger effect = lower value 1.08 | locus YHR027C, strain rpn1, stronger effect = lower value 1.04 | locus YHR030C, strain SLT2, stronger effect = lower value 1.03 | locus YHR079C, strain IRE1, stronger effect = lower value 1.03 | locus YHR142W, strain chs7, stronger effect = lower value 1.07 | locus YJL092W, strain hpr5, stronger effect = lower value 1.04 | locus YJL095W, strain BCK1 (second series), stronger effect = lower value 1.03 | locus YJL095W, strain BCK1, stronger effect = lower value 0.988 | locus YJL115W, strain asf1, stronger effect = lower value 1.04 | locus YJL129C, strain trk1, stronger effect = lower value 1.06 | locus YJL154C, strain vps35, stronger effect = lower value 1.04 | locus YJL164C, strain tpk1, stronger effect = lower value 1.04 | locus YJL166W, strain qcr8, stronger effect = lower value 1.05 | locus YJL187C, strain SWE1, stronger effect = lower value 1.06 | locus YJR066W, strain TOR1, stronger effect = lower value 0.982 | locus YKL160W, strain elf1, stronger effect = lower value 1.05 | locus YKR026C, strain gcn3, stronger effect = lower value 1.05 | locus YKR091W, strain srl3, stronger effect = lower value 1.04 | locus YLL001W, strain dnm1, stronger effect = lower value 1.08 | locus YLL026W, stronger effect = lower value 1.04 | locus YLL041C, strain sdh2, stronger effect = lower value 1.04 | locus YLR027C, strain aat2, stronger effect = lower value 1.03 | locus YLR113W, strain HOG1, stronger effect = lower value 1.01 | locus YLR221C, strain rsa3, stronger effect = lower value 1.06 | locus YLR258W, strain gsy2, stronger effect = lower value 1.04 | locus YLR262C, strain YPT6 (second series), stronger effect = lower value 1.09 | locus YLR320W, strain mms22, stronger effect = lower value 1.04 | locus YLR342W, strain FKS1, stronger effect = lower value 1.04 | locus YLR357W, strain rsc2, stronger effect = lower value 1.07 | locus YLR370C, strain arc18, stronger effect = lower value 1.04 | locus YLR384C, strain iki3, stronger effect = lower value 1.04 | locus YML120C, strain ndi1, stronger effect = lower value 1.02 | locus YMR058W, strain fet3, stronger effect = lower value 1.03 | locus YMR125W, strain sto1, stronger effect = lower value 1.05 | locus YMR129W, stronger effect = lower value 1.03 | locus YMR205C, strain PFK2, stronger effect = lower value 1.05 | locus YMR231W, strain pep5, stronger effect = lower value 1.04 | locus YNL071W, strain lat1, stronger effect = lower value 1.05 | locus YNL183C, strain NPR1, stronger effect = lower value 0.988 | locus YNL209W, strain ssb2, stronger effect = lower value 1.03 | locus YNL248C, strain rpa49, stronger effect = lower value 1.06 | locus YNL322C, strain KRE1 (second series), stronger effect = lower value 1.05 | locus YNR049C, strain mso1, stronger effect = lower value 1.03 | locus YOR001W, strain rrp6, stronger effect = lower value 1.01 | locus YOR070C, strain gyp1, stronger effect = lower value 1.04 | locus YOR080W, strain dia2, stronger effect = lower value 1.04 | locus YOR083W, strain WHI5, stronger effect = lower value 1.04 | locus YOR106W, strain vam3, stronger effect = lower value 1.1 | locus YOR231W, strain MKK1, stronger effect = lower value 0.989 | locus YOR265W, strain rbl2, stronger effect = lower value 1.03 | locus YOR270C, strain vph1, stronger effect = lower value 1.1 | locus YOR290C, strain snf2, stronger effect = lower value 1.04 | locus YPL051W, strain arl3, stronger effect = lower value 1.02 | locus YPL078C, strain atp4, stronger effect = lower value 1.05 | locus YPL106C, strain sse1, stronger effect = lower value 1.03 | locus YPL240C, strain hsp82, stronger effect = lower value 1.04 | locus YPL256C, strain CLN2, stronger effect = lower value 1.06
